Pf Dd2 growth: qHTS Primary assay for Inhibitors of Plasmodium falciparum Dd2 growth in vitro; Potency, µM (titrated, usually from 28.9 µM), without a hit: at the top dose activity, negative = inhibition, most hits filed as inhibitors; P. falciparum Dd2 growth, SYBR Green, 72 h; 120,000 compounds, 4.3% hits; AID 1347417, 2020; active means well fitted inhibition curve with a large enough effect;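 further: plate controls were DMSO vehicle for no effect and reference drug for full effect; nearly all actives have a fitted effect of over 65% in size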
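Infected erythrocytes (Dd2, 0.3% parasitemia, 2.5% hematocrit final) are added to compound in RPMI-1640/Albumax II medium, grown 72 h at 37C in low oxygen, then lysed with saponin/Triton-X containing SYBR Green and read by fluorescence.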
Numbers without * were called inactive; i = inactive; [ ] = remark or other dose. Many of the other results were omitted from the sample, so hits are more common in it than they were. Potency means the concentration at half of the fitted maximal effect.

SMILES	Pf Dd2 growth
Cc1cc(C)cc(-n2c(SCC(=O)N3CCCC3)nc3c([nH]c4ccccc43)c2=O)c1	10%
CCOC(=O)N1CCc2c(sc3c2c(=O)n(Cc2ccccc2)c(=O)n3Cc2cccc(Cl)c2)C1	11µM*
CN1C(=O)CC(C(=O)O)C12CCN(C(=O)C1(c3ccccc3)CC1)CC2 (stereo not drawn)	5%
CN1CCN(C(=O)c2cc3n(n2)CC(c2ccc(Br)cc2)OC3)CC1 (stereo not drawn)	i
FC(F)(F)c1cc(Nc2cnc3ccc(N4CCOCC4)nn23)ccc1Cl	-17%[44.1 µM]
CCOc1ccc(S(=O)(=O)N2CCCN(C(=O)C3CC3)c3ccccc32)cc1	i
O=C1NC2(CCCN(Cc3ccncc3)C2)COc2ccccc21 (stereo not drawn)	-21%[44.1 µM]
CCOC(=O)c1c(NC(=O)COc2ccc(CC)cc2)sc2c1CCCC2	7%
COc1ccc(NC(C)=O)cc1NC(=O)C[C@H]1NC(=O)c2ccccc2NC1=O	-6%
N#C/C(=C\c1ccc(Cl)cc1)c1nc2ccccc2[nH]1	i
CCc1cn(C[C@H](NCCC(C)C)C(=O)O)c(=O)[nH]c1=O	8%[44.1 µM]
Cc1ccc(-c2nnc(C3CN(C(=O)c4n[nH]c5ccccc45)CC34CCOCC4)o2)cc1 (stereo not drawn)	8.9µM*
Oc1c(C(Nc2ccccn2)c2ccccc2F)ccc2cccnc12 (stereo not drawn)	1.1µM*
O=C(CCc1ccc2c(c1)CCO2)Nc1ccc2c(c1)C(=O)N1CCC[C@H]1C(=O)N2	-14%
CCN(CCCNC(=O)CC1=C2CCCCC2NC1=O)c1ccccc1 (stereo not drawn)	-27%
COc1cccc(NC(=O)CSC2=Nc3ccccc3C3=NC(CC(=O)NCc4cccs4)C(=O)N23)c1 (stereo not drawn)	i
O=C(c1cccnc1)N1CCCC(c2nc(C3CCOCC3)no2)C1 (stereo not drawn)	-25%
Cc1ccn2c(Nc3ccccc3C)c(-c3ccc(N4CCOCC4)cc3)nc2c1	6.3µM*
COc1ccccc1-c1ccnc(N[C@H]2CO[C@H]3[C@@H]2OC[C@@H]3NS(C)(=O)=O)n1	14µM*
O=C(NCc1nnc2ccc(-c3ccc(Cl)cc3)nn12)C1(c2ccccc2)CC1	-21%
CC1(C)[C@H](Cc2cc(COc3ccccc3)on2)C[C@@H]1NC(=O)C1CCC1	11µM*
CCOC(=O)C1(Cc2cccc(C(F)(F)F)c2)CCN(Cc2cc(C(C)C)n[nH]2)CC1	7.1µM*
CCN1C(=O)C2CC3(CCN(C(=O)c4c(C)noc4C)CC3)CN2C1=O (stereo not drawn)	12%
COc1cccc(N2C(=O)NC(=NC3CCCC3)C23CCCN(C(=O)c2ccccc2)C3)c1 (stereo not drawn)	8%
COc1cc2c(cc1OC)C(CNC(=O)c1ccco1)N(C(=O)Nc1cccc(F)c1)CC2 (stereo not drawn)	i
SMILES	Pf Dd2 growth
Cc1noc(C)c1-c1cc2cc(CN(C)C)oc2c(-c2ccc([S+](C)(=O)[O-])cc2)n1	8.9µM*
COc1cccc(NC(=O)N2CCC(Oc3ncccc3C(=O)N3CCOCC3)C2)c1 (stereo not drawn)	9%
Cc1ccc(CNC(=O)CCC2CCCN(S(=O)(=O)c3ccc(F)cc3)C2)cc1 (stereo not drawn)	-21%
CCN1c2cc(C(=O)NCc3ccccc3F)ccc2C(=O)N2CCCCCC21 (stereo not drawn)	-19%
CCOc1ccc(C(=O)Nc2c(C(=O)c3ccccc3)oc3ccccc23)cc1	-8%
O=C(c1nc(-c2ccc(F)cc2)c2cnccn12)N1CCCC1	6.3µM*
Cc1cc(Cl)ccc1-c1cccc(CN)c1	14µM*
Cc1cn2nc(C(=O)N3CCC(NC(=O)c4cccc(F)c4)CC3)cc2c(=O)[nH]1	-1%
O=C1CC(c2ccccc2)N(C(=O)CNS(=O)(=O)c2ccccc2)CCCCCN1 (stereo not drawn)	-19%
COCCOC1CCOC2(CCN(C(=O)c3cc(F)ccc3F)CC2)C1 (stereo not drawn)	11%
CCOc1ccc(Cn2nnc(C(=O)Nc3ccc(Cl)cc3)c2N)cc1	i
O=C(C1CCCN1c1nc2ncccc2o1)N1CCOCC1 (stereo not drawn)	22%[44.1 µM]
Cc1ccc(C(=O)NC[C@H]2O[C@@H](CC(=O)N3CCN(c4ccc(F)cc4)CC3)[C@H](O)[C@@H]2O)cc1	1%
O=C(CCc1c[nH]c2ccccc12)NC1CCN(c2ccc(=O)[nH]n2)CC1	-17%
O=C(CCCCCn1c(=O)[nH]c2ccccc2c1=O)NCCc1ccccc1	-5%
